The source of these data is PubChem BioAssay (NCI).

Where “and” joins values, the source holds several entries; their conditions need not be identical. Equal values may be shown once. About 83,000 compounds went through this panel and 20% of them were active in at least one assay; those are over-represented in the sample as a whole.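 Step 1: grow cells in 96-well plates. Step 2: add test compound at a single concentration. Step 3: incubate 48 h. Step 4: record percent growth.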 Calls of active or inactive are those of the source. Rule for the calls: active = growth percent below 10; inactive = the rest.

Among the test systems are HCT-15 colon; HT29 colon; SNB-75 CNS; SNB-19 CNS; U251 CNS; PC-3 prostate; SK-MEL-5 melanoma; UACC-62 melanoma; LOX IMVI melanoma; SK-MEL-28 melanoma; SK-MEL-2 melanoma; EKVX NSCLC; SN12C renal; UO-31 renal; TK-10 renal; ACHN renal; CAKI-1 renal; A498 renal; CCRF-CEM leukemia; MOLT-4 leukemia.
Holding throughout (test): NCI-60 one-dose screen, 48 h (100 = growth as untreated, 0 = no growth, -100 = all killed)
Details in all cases: 10 µM unless noted

Turning to `Nc1ccc(S(=O)(=O)c2ccc(N)cc2)cc1`, the growth in the test with HCT-15 colon was 114% (inactive) and 106% (inactive); in the test with HT29 colon it was 106% (inactive) and 98.1% (inactive); in the test with SNB-75 CNS, 87.8% (inactive); in the test on SNB-19 CNS, 100% (inactive) and 104% (inactive); with U251 CNS it was 94.6% (inactive) and 106% (inactive); with PC-3 prostate, 85.2% (inactive) and 94.1% (inactive). In addition, the growth in the test with SK-MEL-5 melanoma was 92.8% (inactive) and 108% (inactive); in the test on UACC-62 melanoma, 98.7% (inactive) and 104% (inactive); in the test with LOX IMVI melanoma it was 94.6% (inactive) and 102% (inactive); with SK-MEL-28 melanoma, 114% (inactive) and 102% (inactive); with SK-MEL-2 melanoma, 122% (inactive) and 113% (inactive); in the test on EKVX NSCLC, 94.7% (inactive). Also, the growth with SN12C renal was 101% (inactive); in the test with UO-31 renal, 89.8% (inactive) and 75.5% (inactive); in the test with TK-10 renal it was 100% (inactive); in the test on ACHN renal, 96.9% (inactive) and 110% (inactive); in the test with CAKI-1 renal, 86.6% (inactive); with A498 renal, 103% (inactive) and 106% (inactive). The growth in the test with CCRF-CEM leukemia is 94.8% (inactive) and -23.9% (active); in the test with MOLT-4 leukemia, 109% (inactive) and 108% (inactive).
In the case of `Cn1cc(-c2csc(-c3cn(CCOC(N)=O)c4ccccc34)n2)c2cccnc21`, the growth is 64% (inactive) with HCT-15 colon; 47.6% (inactive) in the test with HT29 colon; 80.7% (inactive) with SNB-75 CNS; 78.6% (inactive) in the test on SNB-19 CNS; 77.8% (inactive) in the test with U251 CNS; 63.6% (inactive) with PC-3 prostate. Further, the growth is 71.9% (inactive) with SK-MEL-5 melanoma; 72.2% (inactive) in the test on UACC-62 melanoma; 79% (inactive) with LOX IMVI melanoma; 92.5% (inactive) in the test on SK-MEL-28 melanoma; 84.8% (inactive) with SK-MEL-2 melanoma; 68.7% (inactive) with EKVX NSCLC. In addition, the growth in the test with SN12C renal was 88.3% (inactive); in the test on UO-31 renal it was 79.6% (inactive); in the test on TK-10 renal it was 82.6% (inactive); in the test on ACHN renal, 97% (inactive); in the test with CAKI-1 renal, 88.2% (inactive); in the test with A498 renal, 19% (inactive). In addition, the growth in the test on CCRF-CEM leukemia was 73.9% (inactive); in the test with MOLT-4 leukemia, 69.1% (inactive).
On to `CCN1C(=O)/C(=c2\sc3n(c2=O)C2C(NN=3)N(CC)C(=O)N2CC)c2ccccc21` (stereo not given), for which the growth is 19.3% (inactive) in the test on HCT-15 colon; 13% (inactive) in the test on HT29 colon; 5.72% (active) in the test with SNB-75 CNS; 42% (inactive) with SNB-19 CNS; 32.3% (inactive) with U251 CNS; 26.3% (inactive) with PC-3 prostate. Further, the growth in the test with SK-MEL-5 melanoma was 12.7% (inactive); in the test on UACC-62 melanoma it was 32.9% (inactive); with LOX IMVI melanoma it was 33% (inactive); with SK-MEL-28 melanoma, 54.2% (inactive); in the test with SK-MEL-2 melanoma, 60.1% (inactive); with EKVX NSCLC, 65% (inactive). For the same compound, the growth with SN12C renal was 29.1% (inactive); in the test on UO-31 renal, 51.2% (inactive); in the test with TK-10 renal, 76.6% (inactive); in the test with ACHN renal it was 38.5% (inactive); with CAKI-1 renal, 45.7% (inactive); in the test with A498 renal, -25.4% (active). The growth in the test with CCRF-CEM leukemia is 25.7% (inactive); with MOLT-4 leukemia, 26.6% (inactive).
`COc1ccc(-c2cc3cnc4ccccc4c3oc2=O)cc1`: the growth was 92.3% (inactive) in the test with HCT-15 colon; 96.8% (inactive) with HT29 colon; 104% (inactive) with SNB-75 CNS; 99% (inactive) in the test on SNB-19 CNS; 94% (inactive) in the test with U251 CNS; 92.5% (inactive) in the test on PC-3 prostate. Moreover, the growth with SK-MEL-5 melanoma is 104% (inactive); with UACC-62 melanoma, 96.5% (inactive); with LOX IMVI melanoma, 97.6% (inactive); in the test with SK-MEL-28 melanoma, 100% (inactive); in the test on SK-MEL-2 melanoma, 120% (inactive); in the test on EKVX NSCLC, 101% (inactive). Further, the growth with SN12C renal was 100% (inactive); in the test on UO-31 renal, 88.7% (inactive); with TK-10 renal, 99.2% (inactive); in the test on ACHN renal, 106% (inactive); in the test on CAKI-1 renal, 89.7% (inactive); in the test with A498 renal, 93.1% (inactive). Also, the figures for the growth in the test with CCRF-CEM leukemia and in the test with MOLT-4 leukemia were 89% (inactive) and 104% (inactive), respectively.
On to `Cn1cc2c(=O)nc3c(-c4nc5ccccc5[nH]4)n[nH]n3c2n1`, for which the growth is 80.1% (inactive) in the test on HCT-15 colon; 89.7% (inactive) in the test on HT29 colon; 93.4% (inactive) with SNB-75 CNS; 95.8% (inactive) in the test with SNB-19 CNS; 89.6% (inactive) with U251 CNS; 67.1% (inactive) in the test on PC-3 prostate. The growth in the test on SK-MEL-5 melanoma is 53.1% (inactive); in the test on UACC-62 melanoma it was 70.6% (inactive); with LOX IMVI melanoma, 72.5% (inactive); in the test with SK-MEL-28 melanoma, 82.5% (inactive); in the test on SK-MEL-2 melanoma, 30.4% (inactive); in the test with EKVX NSCLC it was 95.6% (inactive). Besides, the growth is 77.9% (inactive) in the test with SN12C renal; 90.8% (inactive) in the test on UO-31 renal; 120% (inactive) in the test on TK-10 renal; 98.1% (inactive) with ACHN renal; 86.8% (inactive) with CAKI-1 renal; 58.7% (inactive) with A498 renal. Further, the growth was 6.27% (active) with CCRF-CEM leukemia and 47.8% (inactive) with MOLT-4 leukemia.
`CC1=CC(C)(C)NC(=S)N1c1ccc(Cl)cc1`: the growth with HCT-15 colon was 96.9% (inactive) and 88.8% (inactive); in the test with HT29 colon, 103% (inactive); in the test on SNB-75 CNS it was 91.3% (inactive) and 108% (inactive); in the test on SNB-19 CNS, 96.7% (inactive) and 96.9% (inactive); in the test on U251 CNS it was 98.7% (inactive) and 102% (inactive); in the test with PC-3 prostate it was 94% (inactive) and 85.1% (inactive). For the same compound, the growth is 100% (inactive) and 103% (inactive) in the test with SK-MEL-5 melanoma; 94.6% (inactive) and 84.9% (inactive) in the test with UACC-62 melanoma; 95.2% (inactive) and 97.7% (inactive) in the test with LOX IMVI melanoma; 101% (inactive) and 105% (inactive) with SK-MEL-28 melanoma; 101% (inactive) and 94.3% (inactive) in the test with SK-MEL-2 melanoma; 91.5% (inactive) and 106% (inactive) with EKVX NSCLC. Also, the growth in the test on SN12C renal is 95.6% (inactive) and 99% (inactive); in the test with UO-31 renal, 82.2% (inactive); with TK-10 renal, 99.7% (inactive) and 98.7% (inactive); in the test with ACHN renal, 94.7% (inactive) and 99.9% (inactive); in the test with CAKI-1 renal it was 91.6% (inactive) and 97.8% (inactive); in the test with A498 renal it was 104% (inactive). The growth with CCRF-CEM leukemia was 105% (inactive) and 89.1% (inactive); in the test with MOLT-4 leukemia, 95% (inactive) and 96.8% (inactive).
